Screening data (PubChem BioAssay)
The list is not random: actives were taken first. Their share in the collection is about 1.7%.
ARNT TACC3 PPI – ARNT/TACC3 interaction disruption; AlphaScreen His-ARNT PAS-B/GST-TACC3 binding, luminescence; TACC3 fragment carries E629A point mutation; Q9Y6A5; 0.66% of 390,000 active; inhibition, % at 9.99 µM; AID 623870;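 active = mean inhibition of replicates at least 50% and at least half of replicates each reaching 50%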
Vif inh – HIV Vif inhibition. HEK293T cells, Vif self-association by quenched fluorescence, imaging, 24 h. AID 602346. 0.35% of 340,000 active. inhibition, % at 7.49 µM; in the data active = inhibition above about 50%, passing the limit was not always enough
Cardio protect – protects H9c2 cardiomyocytes from peroxide injury; protection from H2O2 cell death, % at 20 µM; H2O2 injury protection, ATPLite, 2 h; AID 588492; 0.63% of 360,000 active;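 active = compounds giving at least 50% protection of heart cells from peroxide-induced death in the single-dose screen, raw or plate-pattern-corrected value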
Glyco luc inh – N-linked glycosylation inhibition; 0.23% of 360,000 active; D54 ERlucT glycosylation luciferase reporter, 24 h; percent of 100 nM tunicamycin response; reporter increase, % at 12.5 µM; AID 588692;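 active = mean luciferase reporter signal, scaled so untreated is 0 and the glycosylation-blocking control 100, at or above a set limit in every replicate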;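 note: luciferase carries N-glycosylation sites so blocking glycosylation raises the light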
aDG glyco up – alpha-DG glycosylation activation; Pro5-aDG cells, alpha-DG glycosylation AlphaScreen (IIH6); 0% Pro5, 100% B10-LARGE cell signal; activation, % at 10 µM; 0.22% of 360,000 active;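 active = activation of at least 8% versus controls, or a plate z-score of at least 8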;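 note: Pro5 are CHO cells carrying HIG-tagged alpha-DG that lacks glycosylation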
aDG glyco conf – alpha-DG glycosylation activation, confirmation | shares compounds with aDG glyco up | Pro5-aDG cells, IIH6 AlphaLISA; scaled to LARGE-overexpressing B10 cells as 100% | activation, % at 10 µM (by protocol) | 17% of 600 active | AID 651671;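 active = activation of at least 7% in one or more replicates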;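 note: cells exposed to compound for two days before detection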
Numbers stand for hits.

Screening O=S(=O)(c1ccc(Cl)cc1)N1CCN(c2ncnc3sccc23)CC1 returned ARNT TACC3 PPI inactive, Vif inh inactive, Cardio protect inactive, Glyco luc inh inactive, aDG glyco up 4.8 and aDG glyco conf inactive.
For Cc1ccc(-c2cc(C(=O)NCc3cccnc3)no2)cc1 the results were ARNT TACC3 PPI inactive, Vif inh inactive, Cardio protect inactive, Glyco luc inh inactive and aDG glyco up inactive.
`CO[C@@H](CN(C)S(=O)(=O)c1ccc(F)cc1)[C@@H](C)CN([C@@H](C)CO)S(=O)(=O)c1cccc(Cl)c1` gave ARNT TACC3 PPI inactive.
Screening O=C(Nc1nnc(-c2ccncc2)o1)c1cccc(N2C(=O)CCC2=O)c1 returned Vif inh inactive, Cardio protect inactive, Glyco luc inh inactive and aDG glyco up inactive.
For N=c1n(CC(=O)c2ccc([N+](=O)[O-])cc2)c2ccccc2n1Cc1ccccc1 the results were ARNT TACC3 PPI inactive, Vif inh inactive, Cardio protect inactive, Glyco luc inh inactive and aDG glyco up inactive.
For O=C(C=Cc1ccccn1)c1ccccc1O the results were ARNT TACC3 PPI inactive, Vif inh inactive, Cardio protect inactive, Glyco luc inh inactive and aDG glyco up inactive.
For O=C(NCc1ccccc1)c1cc(-c2cccs2)on1 the results were ARNT TACC3 PPI inactive, Vif inh inactive, Cardio protect inactive, Glyco luc inh inactive and aDG glyco up inactive.
Screening O=C(CSCc1cccc(Br)c1)NC1CC1 returned ARNT TACC3 PPI inactive, Vif inh inactive, Cardio protect inactive, Glyco luc inh inactive, aDG glyco up 5.3 and aDG glyco conf inactive.
`CCC(=O)Nc1nc(C)c(-c2csc(Nc3ccc(C(=O)O)cc3)n2)s1` gave ARNT TACC3 PPI inactive, Vif inh inactive, Cardio protect inactive, Glyco luc inh inactive and aDG glyco up inactive.
Screening CN(CC(=O)Nc1ccccc1C(=O)NC1CC1)Cc1ccco1 returned Cardio protect inactive, Glyco luc inh inactive, aDG glyco up 4.2 and aDG glyco conf inactive.
`C[C@@H]1CCCCO[C@H](CN(C)CC2CCCCC2)[C@@H](C)CN([C@H](C)CO)C(=O)c2cc(NC(=O)c3ccccc3)ccc2O1` gave ARNT TACC3 PPI inactive.
Cc1cccc(/N=C/c2c(O)cc(C)oc2=O)n1 was read as ARNT TACC3 PPI inactive, Vif inh inactive, Cardio protect inactive, Glyco luc inh inactive and aDG glyco up inactive.
Screening CC(=O)Nc1ccc(NC(=O)CSCCc2ccccn2)cc1 returned ARNT TACC3 PPI inactive, Vif inh inactive, Cardio protect inactive, Glyco luc inh inactive, aDG glyco up 4.5 and aDG glyco conf inactive.
Oc1cc(Cc2ccccc2)cnc1CN1CCCCC1 was read as ARNT TACC3 PPI inactive, Vif inh inactive, Cardio protect inactive, Glyco luc inh inactive and aDG glyco up inactive.
`CN1CCN(c2ncnc3c2ncn3[C@H]2CN(Cc3ccc(-c4ccccc4)cc3)C[C@@H](CO)O2)CC1` gave Vif inh inactive, Cardio protect inactive, Glyco luc inh inactive, aDG glyco up 9.6 and aDG glyco conf 9.8.
`CCc1cc(C(=O)c2ccc(C)cc2)c(NC(=O)CCl)s1` gave ARNT TACC3 PPI inactive, Vif inh inactive, Cardio protect inactive, Glyco luc inh inactive, aDG glyco up 10.1 and aDG glyco conf inactive.
For Cc1cccc(S(=O)(=O)c2c(N)n(Cc3ccco3)c3nc4ccccc4nc23)c1 the results were ARNT TACC3 PPI inactive, Vif inh inactive, Cardio protect inactive, Glyco luc inh inactive, aDG glyco up 20.7 and aDG glyco conf inactive.
Screening CCCC#Cc1cnc2c(c1)C(=O)N([C@@H](C)CO)C[C@H](C)[C@@H](CN(C)CCC)O2 returned ARNT TACC3 PPI inactive.
`COc1ccc(-c2cc(NCCc3ccncc3)n3ncnc3n2)cc1` gave ARNT TACC3 PPI inactive, Cardio protect inactive, Glyco luc inh inactive and aDG glyco up inactive.
O=C(/C=C/c1ccc(Cl)c(Cl)c1)Nc1cccnc1 was read as ARNT TACC3 PPI inactive, Vif inh inactive, Cardio protect inactive, Glyco luc inh inactive, aDG glyco up 3.1 and aDG glyco conf inactive.
COc1ccc(NC(=O)Nc2ccc3c(c2)CC(=O)N([C@H](C)CO)C[C@@H](C)[C@H](CN(C)S(=O)(=O)c2ccc(F)cc2)O3)cc1 was read as ARNT TACC3 PPI inactive.
`CC(C)Cn1c(N)c(C(=O)COC(=O)c2ccc(Br)cc2)c(=O)n(C)c1=O` gave ARNT TACC3 PPI inactive, Vif inh inactive, Cardio protect inactive, Glyco luc inh inactive, aDG glyco up 3.4 and aDG glyco conf 1.2.
For CN(C)[C@H]1CCN([C@H]2CS(=O)(=O)N[C@@H]2COCc2ccccc2)C1 the results were Cardio protect inactive, Glyco luc inh inactive and aDG glyco up inactive.
COc1ccc(CN(C)C[C@H]2OCCCC[C@@H](C)Oc3ccc(NC(=O)Nc4ccc(F)cc4)cc3C(=O)N([C@@H](C)CO)C[C@H]2C)cc1 was read as ARNT TACC3 PPI inactive.
Screening CCCCN1CCc2c1nc1ccc(Br)cc1c2N returned ARNT TACC3 PPI inactive, Vif inh inactive, Cardio protect inactive, Glyco luc inh inactive, aDG glyco up 3.6 and aDG glyco conf 7.8.
Cc1ccc(S(=O)(=O)c2c(N)n(Cc3ccco3)c3nc4ccccc4nc23)cc1 was read as ARNT TACC3 PPI inactive, Vif inh inactive, Cardio protect inactive, Glyco luc inh inactive, aDG glyco up 17.4 and aDG glyco conf inactive.
For CC(C)c1ccc(NC(=O)C2Cc3c(-c4ccc(Cl)cc4)ccnc3O2)cc1 (configuration not stated) the results were Vif inh inactive, Cardio protect inactive, Glyco luc inh inactive, aDG glyco up 5.0 and aDG glyco conf 6.5.
C=CCNC(=S)N/N=C/c1ccc(C(C)(C)C)cc1 was read as ARNT TACC3 PPI inactive, Vif inh inactive, Cardio protect inactive, Glyco luc inh inactive, aDG glyco up 8.6 and aDG glyco conf inactive.
COc1cccc(CN(C)C(=O)c2cccc(S(=O)(=O)N3CCN(c4ccc(F)cc4)CC3)c2)c1OC was read as ARNT TACC3 PPI inactive, Vif inh inactive, Cardio protect inactive, Glyco luc inh inactive, aDG glyco up 3.5 and aDG glyco conf inactive.
O=C(C[C@@H]1CC[C@@H]2[C@H](COC[C@H](O)CN2C(=O)c2cccnc2)O1)NCC1CC1 was read as ARNT TACC3 PPI inactive.
For COc1cc2[nH]c3c(=O)n4c(nc3c2cc1OC)SCCC4 the results were ARNT TACC3 PPI inactive, Vif inh inactive, Cardio protect inactive, Glyco luc inh inactive, aDG glyco up 31.1 and aDG glyco conf 21.6.
Screening Cc1cccc(N2CCN(C(=O)CSCc3c(C)noc3C)CC2)c1C returned ARNT TACC3 PPI inactive, Vif inh inactive, Cardio protect inactive, Glyco luc inh inactive, aDG glyco up 6.8 and aDG glyco conf inactive.
